# Measurements: article PMC11006913
# Numbering of substitutions follows the chain as printed.
# Tests used:
# Experiment in all cases: PBM; 200 nM protein, PBS
# Settings in all cases: dsDNA, one strand shown
# [1] = molecular target: HOXA7 (Homo sapiens, UniProt P31268 116-202)
# [2] = molecular target: MSX2 (Homo sapiens, UniProt P35548 130-214, R199I)
# [3] = molecular target: MSX2 (Homo sapiens, UniProt P35548 130-214)
# [4] = molecular target: MSX2 (Homo sapiens, UniProt P35548 130-214, F161Y)
# Sequence of MSX2 (Homo sapiens, UniProt P35548 130-214, F161Y) (P35548 130-214 F161Y): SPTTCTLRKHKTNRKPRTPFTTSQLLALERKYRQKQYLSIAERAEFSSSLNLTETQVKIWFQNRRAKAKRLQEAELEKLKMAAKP
# [5] = molecular target: HOXA7 (Homo sapiens, UniProt P31268 116-202, W177C)
# Sequence of HOXA7 (Homo sapiens, UniProt P31268 116-202, W177C) (P31268 116-202 W177C): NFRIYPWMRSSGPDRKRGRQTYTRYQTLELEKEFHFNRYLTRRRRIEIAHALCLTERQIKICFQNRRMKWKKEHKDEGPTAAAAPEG
# [6] = molecular target: ALX4 (Homo sapiens, UniProt Q9H161 200-286)
# Sequence of ALX4 (Homo sapiens, UniProt Q9H161 200-286) (Q9H161 200-286): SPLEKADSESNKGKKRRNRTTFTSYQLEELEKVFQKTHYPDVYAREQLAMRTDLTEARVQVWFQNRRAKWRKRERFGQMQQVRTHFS
# [7] = molecular target: ALX4 (Homo sapiens, UniProt Q9H161 200-286, Q225E)
# Sequence of ALX4 (Homo sapiens, UniProt Q9H161 200-286, Q225E) (Q9H161 200-286 Q225E): as the sequence (Q9H161 200-286) above, with Q26E counted along it
# [8] = molecular target: HOXD13 (Homo sapiens, UniProt P35453 263-343, T313R)
# Sequence of HOXD13 (Homo sapiens, UniProt P35453 263-343, T313R) (P35453 263-343 T313R): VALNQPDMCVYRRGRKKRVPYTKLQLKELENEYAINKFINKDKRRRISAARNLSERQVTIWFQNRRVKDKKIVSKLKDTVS
# [9] = molecular target: HOXD13 (Homo sapiens, UniProt P35453 263-343)
# Sequence of HOXD13 (Homo sapiens, UniProt P35453 263-343) (P35453 263-343): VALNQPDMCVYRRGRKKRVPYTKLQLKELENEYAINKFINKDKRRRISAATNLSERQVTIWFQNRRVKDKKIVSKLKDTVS
# [10] = molecular target: PRRX1 (Homo sapiens, UniProt P54821 80-166, F113S)
# Sequence of PRRX1 (Homo sapiens, UniProt P54821 80-166, F113S) (P54821 80-166 F113S): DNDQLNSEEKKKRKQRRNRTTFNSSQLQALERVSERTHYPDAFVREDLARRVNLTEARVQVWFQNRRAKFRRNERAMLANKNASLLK
# [11] = molecular target: PITX2 (Homo sapiens, UniProt Q99697 72-157)
# [12] = molecular target: CRX (Homo sapiens, UniProt O43186 26-111, R41L)
# Sequence of CRX (O43186 26-111 R41L): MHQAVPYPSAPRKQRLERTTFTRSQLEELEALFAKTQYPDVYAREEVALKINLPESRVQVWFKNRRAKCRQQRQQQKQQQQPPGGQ
# [13] = molecular target: PRRX1 (Homo sapiens, UniProt P54821 80-166)
# Sequence of PRRX1 (Homo sapiens, UniProt P54821 80-166) (P54821 80-166): as the sequence (P54821 80-166 F113S) above, with S34F counted along it
# [14] = molecular target: PROP1 (Homo sapiens, UniProt O75360 56-141)
# Sequence of PROP1 (Homo sapiens, UniProt O75360 56-141) (O75360 56-141): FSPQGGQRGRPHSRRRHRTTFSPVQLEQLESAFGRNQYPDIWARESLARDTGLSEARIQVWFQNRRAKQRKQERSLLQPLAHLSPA
# [15] = molecular target: PROP1 (Homo sapiens, UniProt O75360 56-141, R99H)
# Sequence of PROP1 (Homo sapiens, UniProt O75360 56-141, R99H) (O75360 56-141 R99H): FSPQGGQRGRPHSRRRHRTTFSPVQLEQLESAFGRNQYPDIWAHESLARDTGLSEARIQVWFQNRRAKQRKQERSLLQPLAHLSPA
# [16] = molecular target: PROP1 (Homo sapiens, UniProt O75360 56-141, F88S)
# Sequence of PROP1 (Homo sapiens, UniProt O75360 56-141, F88S) (O75360 56-141 F88S): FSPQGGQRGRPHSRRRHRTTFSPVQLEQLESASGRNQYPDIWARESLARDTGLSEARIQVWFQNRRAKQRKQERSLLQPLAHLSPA
# [17] = molecular target: ALX1 (Homo sapiens, UniProt Q15699 118-204, L144V)
# Sequence of ALX1 (Homo sapiens, UniProt Q15699 118-204, L144V) (Q15699 118-204 L144V): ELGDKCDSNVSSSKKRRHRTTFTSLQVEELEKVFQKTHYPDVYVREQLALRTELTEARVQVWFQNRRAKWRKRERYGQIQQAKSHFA
# [18] = molecular target: ALX1 (Homo sapiens, UniProt Q15699 118-204, L144R)
# Sequence of ALX1 (Homo sapiens, UniProt Q15699 118-204, L144R) (Q15699 118-204 L144R): as the sequence (Q15699 118-204 L144V) above, with V27R counted along it
# [19] = molecular target: ALX1 (Homo sapiens, UniProt Q15699 118-204)
# Sequence of ALX1 (Homo sapiens, UniProt Q15699 118-204) (Q15699 118-204): as the sequence (Q15699 118-204 L144V) above, with V27L counted along it
# [20] = molecular target: HOXA2 (Homo sapiens, UniProt O43364 129-215, R185T)
# Sequence of HOXA2 (Homo sapiens, UniProt O43364 129-215, R185T) (O43364 129-215 R185T): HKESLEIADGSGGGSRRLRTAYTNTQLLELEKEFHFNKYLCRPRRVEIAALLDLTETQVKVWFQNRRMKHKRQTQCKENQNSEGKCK
# [21] = molecular target: HOXA2 (Homo sapiens, UniProt O43364 129-215, R185K)
# Sequence of HOXA2 (Homo sapiens, UniProt O43364 129-215, R185K) (O43364 129-215 R185K): as the sequence (O43364 129-215 R185T) above, with T57K counted along it
# [22] = molecular target: HOXA2 (Homo sapiens, UniProt O43364 129-215, Y150S)
# Sequence of HOXA2 (Homo sapiens, UniProt O43364 129-215, Y150S) (O43364 129-215 Y150S): as the sequence (O43364 129-215 R185T) above, with Y22S, T57R counted along it
# [23] = molecular target: HOXA2 (Homo sapiens, UniProt O43364 129-215)
# Sequence of HOXA2 (Homo sapiens, UniProt O43364 129-215) (O43364 129-215): as the sequence (O43364 129-215 R185T) above, with T57R counted along it
# [24] = molecular target: VAX1 (Homo sapiens, UniProt Q5SQQ9 86-172)
# Sequence of VAX1 (Homo sapiens, UniProt Q5SQQ9 86-172) (Q5SQQ9 86-172): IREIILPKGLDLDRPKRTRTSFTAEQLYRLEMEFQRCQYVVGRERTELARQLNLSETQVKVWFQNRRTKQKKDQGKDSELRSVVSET
# [25] = molecular target: VAX1 (Homo sapiens, UniProt Q5SQQ9 86-172, T142I)
# Sequence of VAX1 (Homo sapiens, UniProt Q5SQQ9 86-172, T142I) (Q5SQQ9 86-172 T142I): as the sequence (Q5SQQ9 86-172) above, with T57I counted along it
# [26] = molecular target: VAX1 (Homo sapiens, UniProt Q5SQQ9 86-172, K157R)
# Sequence of VAX1 (Homo sapiens, UniProt Q5SQQ9 86-172, K157R) (Q5SQQ9 86-172 K157R): as the sequence (Q5SQQ9 86-172) above, with K72R counted along it
# [27] = molecular target: T1, NKX2-6 (Homo sapiens, UniProt A6NCS4 118-204)
# T1 sequence: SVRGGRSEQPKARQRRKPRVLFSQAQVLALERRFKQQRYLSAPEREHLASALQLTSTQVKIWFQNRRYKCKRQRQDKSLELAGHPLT
# [28] = molecular target: T2, NKX2-6 (Homo sapiens, UniProt A6NCS4 118-204, F151L)
# T2 sequence: T1 sequence with F34L
# [29] = molecular target: HOXD13 (Homo sapiens, UniProt P35453 263-343, T313A)
# Sequence of HOXD13 (Homo sapiens, UniProt P35453 263-343, T313A) (P35453 263-343 T313A): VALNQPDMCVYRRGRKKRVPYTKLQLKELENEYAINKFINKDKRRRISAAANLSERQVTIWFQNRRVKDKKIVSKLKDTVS
# [30] = molecular target: HOXB6 (Homo sapiens, UniProt P17509 132-218, K202E)
# Sequence of HOXB6 (Homo sapiens, UniProt P17509 132-218, K202E) (P17509 132-218 K202E): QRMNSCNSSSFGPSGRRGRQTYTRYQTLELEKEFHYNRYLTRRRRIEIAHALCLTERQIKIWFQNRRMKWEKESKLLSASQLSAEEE
# [31] = molecular target: HOXB6 (Homo sapiens, UniProt P17509 132-218)
# Sequence of HOXB6 (Homo sapiens, UniProt P17509 132-218) (P17509 132-218): as the sequence (P17509 132-218 K202E) above, with E71K counted along it
# [32] = molecular target: ALX3 (Homo sapiens, UniProt O95076 139-225)
# Sequence of ALX3 (O95076 139-225): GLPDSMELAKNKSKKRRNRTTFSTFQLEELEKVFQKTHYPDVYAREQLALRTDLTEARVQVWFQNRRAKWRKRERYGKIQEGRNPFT
# [33] = molecular target: HOXA4 (Homo sapiens, UniProt Q00056 201-287, R217L)
# Sequence of HOXA4 (Homo sapiens, UniProt Q00056 201-287, R217L) (Q00056 201-287 R217L): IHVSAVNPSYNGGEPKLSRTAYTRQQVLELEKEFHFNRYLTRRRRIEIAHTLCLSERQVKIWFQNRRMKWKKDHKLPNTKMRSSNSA
# [34] = molecular target: HOXC10 (Homo sapiens, UniProt Q9NYD6 254-340, K271E)
# Sequence of HOXC10 (Q9NYD6 254-340 K271E): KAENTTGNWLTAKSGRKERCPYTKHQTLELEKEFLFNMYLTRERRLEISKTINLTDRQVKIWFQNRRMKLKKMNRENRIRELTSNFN
# [35] = molecular target: HOXA4 (Homo sapiens, UniProt Q00056 201-287, W262F)
# Sequence of HOXA4 (Homo sapiens, UniProt Q00056 201-287, W262F) (Q00056 201-287 W262F): as the sequence (Q00056 201-287 R217L) above, with L17R, W62F counted along it
# Sequence of HOXA7 (Homo sapiens, UniProt P31268 116-202) (P31268 116-202): as the sequence (P31268 116-202 W177C) above, with C62W counted along it
# Sequence of MSX2 (Homo sapiens, UniProt P35548 130-214, R199I) (P35548 130-214 R199I): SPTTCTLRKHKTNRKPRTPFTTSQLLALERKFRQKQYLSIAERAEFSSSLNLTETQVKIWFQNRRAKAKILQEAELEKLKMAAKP
# Sequence of MSX2 (Homo sapiens, UniProt P35548 130-214) (P35548 130-214): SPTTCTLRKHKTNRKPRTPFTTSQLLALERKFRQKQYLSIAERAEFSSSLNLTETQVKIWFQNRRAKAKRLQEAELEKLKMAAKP
sequence,measurement,setting,value
GAGGGACC,binding signal,[1],"8.55 upbm affinity estimate (log intensity, higher = more binding, comparable within an allelic series)"
same,binding signal,[2],"9.48 upbm affinity estimate (log intensity, higher = more binding, comparable within an allelic series)"
same,binding signal,[3],"9.7 upbm affinity estimate (log intensity, higher = more binding, comparable within an allelic series)"
same,binding signal,[4],"9.64 upbm affinity estimate (log intensity, higher = more binding, comparable within an allelic series)"
same,binding signal,[5],"8.33 upbm affinity estimate (log intensity, higher = more binding, comparable within an allelic series)"
GAATATAA,binding signal,[1],"9.85 upbm affinity estimate (log intensity, higher = more binding, comparable within an allelic series)"
same,binding signal,[6],"10.8 upbm affinity estimate (log intensity, higher = more binding, comparable within an allelic series)"
same,binding signal,[7],"9.99 upbm affinity estimate (log intensity, higher = more binding, comparable within an allelic series)"
same,binding signal,[5],"8.92 upbm affinity estimate (log intensity, higher = more binding, comparable within an allelic series)"
AAATTACG,binding signal,[1],"10.3 upbm affinity estimate (log intensity, higher = more binding, comparable within an allelic series)"
same,binding signal,[5],"8.82 upbm affinity estimate (log intensity, higher = more binding, comparable within an allelic series)"
ATTACCAC,binding signal,[1],"10.4 upbm affinity estimate (log intensity, higher = more binding, comparable within an allelic series)"
same,binding signal,[8],"10.1 upbm affinity estimate (log intensity, higher = more binding, comparable within an allelic series)"
same,binding signal,[9],"10.7 upbm affinity estimate (log intensity, higher = more binding, comparable within an allelic series)"
same,binding signal,[5],"8.73 upbm affinity estimate (log intensity, higher = more binding, comparable within an allelic series)"
AAGATTAG,binding signal,[1],"9.43 upbm affinity estimate (log intensity, higher = more binding, comparable within an allelic series)"
same,binding signal,[10],"10.4 upbm affinity estimate (log intensity, higher = more binding, comparable within an allelic series)"
same,binding signal,[11],"12.4 upbm affinity estimate (log intensity, higher = more binding, comparable within an allelic series)"
same,binding signal,[5],"8.65 upbm affinity estimate (log intensity, higher = more binding, comparable within an allelic series)"
same,binding signal,[12],"12.4 upbm affinity estimate (log intensity, higher = more binding, comparable within an allelic series)"
same,binding signal,[13],"12.3 upbm affinity estimate (log intensity, higher = more binding, comparable within an allelic series)"
TCATTTCA,binding signal,[1],"9.51 upbm affinity estimate (log intensity, higher = more binding, comparable within an allelic series)"
same,binding signal,[5],"8.76 upbm affinity estimate (log intensity, higher = more binding, comparable within an allelic series)"
AGGAGCCT,binding signal,[1],"8.33 upbm affinity estimate (log intensity, higher = more binding, comparable within an allelic series)"
same,binding signal,[5],"8.35 upbm affinity estimate (log intensity, higher = more binding, comparable within an allelic series)"
AGAGCCTG,binding signal,[1],"8.58 upbm affinity estimate (log intensity, higher = more binding, comparable within an allelic series)"
same,binding signal,[5],"8.43 upbm affinity estimate (log intensity, higher = more binding, comparable within an allelic series)"
CGTTTATC,binding signal,[1],"9.65 upbm affinity estimate (log intensity, higher = more binding, comparable within an allelic series)"
same,binding signal,[14],"8.39 upbm affinity estimate (log intensity, higher = more binding, comparable within an allelic series)"
same,binding signal,[15],"7.9 upbm affinity estimate (log intensity, higher = more binding, comparable within an allelic series)"
same,binding signal,[16],"7.41 upbm affinity estimate (log intensity, higher = more binding, comparable within an allelic series)"
same,binding signal,[5],"8.89 upbm affinity estimate (log intensity, higher = more binding, comparable within an allelic series)"
CCAAGCCA,binding signal,[1],"8.43 upbm affinity estimate (log intensity, higher = more binding, comparable within an allelic series)"
same,binding signal,[17],"6.51 upbm affinity estimate (log intensity, higher = more binding, comparable within an allelic series)"
same,binding signal,[18],"6.6 upbm affinity estimate (log intensity, higher = more binding, comparable within an allelic series)"
same,binding signal,[5],"8.54 upbm affinity estimate (log intensity, higher = more binding, comparable within an allelic series)"
same,binding signal,[19],"6.46 upbm affinity estimate (log intensity, higher = more binding, comparable within an allelic series)"
AATAACAT,binding signal,[1],"10.1 upbm affinity estimate (log intensity, higher = more binding, comparable within an allelic series)"
same,binding signal,[20],"9.56 upbm affinity estimate (log intensity, higher = more binding, comparable within an allelic series)"
same,binding signal,[21],"11.6 upbm affinity estimate (log intensity, higher = more binding, comparable within an allelic series)"
same,binding signal,[22],"10.9 upbm affinity estimate (log intensity, higher = more binding, comparable within an allelic series)"
same,binding signal,[5],"8.98 upbm affinity estimate (log intensity, higher = more binding, comparable within an allelic series)"
same,binding signal,[23],"9.63 upbm affinity estimate (log intensity, higher = more binding, comparable within an allelic series)"
ACCCAGCC,binding signal,[1],"8.44 upbm affinity estimate (log intensity, higher = more binding, comparable within an allelic series)"
same,binding signal,[6],"8.13 upbm affinity estimate (log intensity, higher = more binding, comparable within an allelic series)"
same,binding signal,[7],"8.18 upbm affinity estimate (log intensity, higher = more binding, comparable within an allelic series)"
same,binding signal,[24],"7.07 upbm affinity estimate (log intensity, higher = more binding, comparable within an allelic series)"
same,binding signal,[25],"7.26 upbm affinity estimate (log intensity, higher = more binding, comparable within an allelic series)"
same,binding signal,[5],"8.42 upbm affinity estimate (log intensity, higher = more binding, comparable within an allelic series)"
same,binding signal,[26],"7 upbm affinity estimate (log intensity, higher = more binding, comparable within an allelic series)"
CGTCGCCC,binding signal,[1],"8.61 upbm affinity estimate (log intensity, higher = more binding, comparable within an allelic series)"
same,binding signal,[17],"6.4 upbm affinity estimate (log intensity, higher = more binding, comparable within an allelic series)"
same,binding signal,[18],"6.34 upbm affinity estimate (log intensity, higher = more binding, comparable within an allelic series)"
same,binding signal,[5],"8.42 upbm affinity estimate (log intensity, higher = more binding, comparable within an allelic series)"
same,binding signal,[19],"6.57 upbm affinity estimate (log intensity, higher = more binding, comparable within an allelic series)"
CCGGGGGC,binding signal,[1],"8.67 upbm affinity estimate (log intensity, higher = more binding, comparable within an allelic series)"
same,binding signal,[27],"9.19 upbm affinity estimate (log intensity, higher = more binding, comparable within an allelic series)"
same,binding signal,[28],"8.93 upbm affinity estimate (log intensity, higher = more binding, comparable within an allelic series)"
same,binding signal,[5],"8.26 upbm affinity estimate (log intensity, higher = more binding, comparable within an allelic series)"
CCGCTTCG,binding signal,[1],"8.43 upbm affinity estimate (log intensity, higher = more binding, comparable within an allelic series)"
same,binding signal,[5],"8.41 upbm affinity estimate (log intensity, higher = more binding, comparable within an allelic series)"
AGGGCGGC,binding signal,[1],"8.44 upbm affinity estimate (log intensity, higher = more binding, comparable within an allelic series)"
same,binding signal,[8],"9.45 upbm affinity estimate (log intensity, higher = more binding, comparable within an allelic series)"
same,binding signal,[9],"9.52 upbm affinity estimate (log intensity, higher = more binding, comparable within an allelic series)"
same,binding signal,[24],"7.1 upbm affinity estimate (log intensity, higher = more binding, comparable within an allelic series)"
same,binding signal,[29],"9.5 upbm affinity estimate (log intensity, higher = more binding, comparable within an allelic series)"
same,binding signal,[25],"6.95 upbm affinity estimate (log intensity, higher = more binding, comparable within an allelic series)"
same,binding signal,[5],"8.27 upbm affinity estimate (log intensity, higher = more binding, comparable within an allelic series)"
same,binding signal,[26],"6.98 upbm affinity estimate (log intensity, higher = more binding, comparable within an allelic series)"
AATTACCC,binding signal,[1],"11.4 upbm affinity estimate (log intensity, higher = more binding, comparable within an allelic series)"
same,binding signal,[30],"9.85 upbm affinity estimate (log intensity, higher = more binding, comparable within an allelic series)"
same,binding signal,[24],"12.7 upbm affinity estimate (log intensity, higher = more binding, comparable within an allelic series)"
same,binding signal,[4],"13 upbm affinity estimate (log intensity, higher = more binding, comparable within an allelic series)"
same,binding signal,[25],"12.5 upbm affinity estimate (log intensity, higher = more binding, comparable within an allelic series)"
same,binding signal,[5],"8.89 upbm affinity estimate (log intensity, higher = more binding, comparable within an allelic series)"
same,binding signal,[26],"12.6 upbm affinity estimate (log intensity, higher = more binding, comparable within an allelic series)"
same,binding signal,[31],"11.7 upbm affinity estimate (log intensity, higher = more binding, comparable within an allelic series)"
AACTTTAT,binding signal,[1],"9.71 upbm affinity estimate (log intensity, higher = more binding, comparable within an allelic series)"
same,binding signal,[32],"9.63 upbm affinity estimate (log intensity, higher = more binding, comparable within an allelic series)"
same,binding signal,[5],"8.8 upbm affinity estimate (log intensity, higher = more binding, comparable within an allelic series)"
AGCTTTCC,binding signal,[1],"8.42 upbm affinity estimate (log intensity, higher = more binding, comparable within an allelic series)"
same,binding signal,[14],"6.7 upbm affinity estimate (log intensity, higher = more binding, comparable within an allelic series)"
same,binding signal,[15],"6.84 upbm affinity estimate (log intensity, higher = more binding, comparable within an allelic series)"
same,binding signal,[16],"7.01 upbm affinity estimate (log intensity, higher = more binding, comparable within an allelic series)"
same,binding signal,[5],"8.43 upbm affinity estimate (log intensity, higher = more binding, comparable within an allelic series)"
ATATTAGA,binding signal,[1],"9.95 upbm affinity estimate (log intensity, higher = more binding, comparable within an allelic series)"
same,binding signal,[2],"11.1 upbm affinity estimate (log intensity, higher = more binding, comparable within an allelic series)"
same,binding signal,[3],"11.8 upbm affinity estimate (log intensity, higher = more binding, comparable within an allelic series)"
same,binding signal,[4],"11.5 upbm affinity estimate (log intensity, higher = more binding, comparable within an allelic series)"
same,binding signal,[5],"8.88 upbm affinity estimate (log intensity, higher = more binding, comparable within an allelic series)"
AATTACCT,binding signal,[1],"11.3 upbm affinity estimate (log intensity, higher = more binding, comparable within an allelic series)"
same,binding signal,[30],"9.87 upbm affinity estimate (log intensity, higher = more binding, comparable within an allelic series)"
same,binding signal,[33],"12.1 upbm affinity estimate (log intensity, higher = more binding, comparable within an allelic series)"
same,binding signal,[34],"11.9 upbm affinity estimate (log intensity, higher = more binding, comparable within an allelic series)"
same,binding signal,[4],"12.9 upbm affinity estimate (log intensity, higher = more binding, comparable within an allelic series)"
same,binding signal,[5],"8.74 upbm affinity estimate (log intensity, higher = more binding, comparable within an allelic series)"
same,binding signal,[35],"11.5 upbm affinity estimate (log intensity, higher = more binding, comparable within an allelic series)"
same,binding signal,[31],"11.8 upbm affinity estimate (log intensity, higher = more binding, comparable within an allelic series)"
